According to PubChem BioAssay (Tox21):
Results filed as inconclusive are left out. Calls of active or inactive are those of the source. Calls come from the whole dose curve.

Key:
[1] = biological target: Acetylcholinesterase (Homo sapiens) (UniProt P22303); assay: Acetylcholinesterase (AChE) small molecule antagonists: colormetric cell-based qHTS assay (AID 1347395); note: nearly all actives have a fitted effect of over 30% in size
Outline: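 Homogeneous whole-cell format. SH-SY5Y cells seeded overnight, dosed with compound (30 min, 37 C, 5% CO2), then given DTNB/acetylthiocholine cocktail for 90 min at 37 C; colorimetric signal.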

[2] = biological target: Acetylcholinesterase (Homo sapiens) (UniProt P22303); assay: Acetylcholinesterase (AChE) small molecule antagonists: enzyme-based qHTS assay (AID 1347397); settings: Potency: AChE enzyme activity inhibition; outcome: AChE enzyme activity inhibition; note: nearly all actives have a fitted effect of over 55% in size
Outline: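 Recombinant human AChE (50 mU/mL) preincubated with compound 30 min at room temperature; acetylthiocholine plus DTNB then added, and thiocholine formation read colorimetrically after 10 min at room temperature. DMSO served as vehicle control.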

[3] = biological target: Acetylcholinesterase (Homo sapiens) (UniProt P22303); assay: Acetylcholinesterase (AChE) small molecule antagonists: fluorescence cell-based qHTS assay (AID 1347398); settings: Potency: AChE activity; outcome: AChE activity; note: nearly all actives have a fitted effect of over 50% in size
Outline: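 SH-SY5Y cells (2000/well), attached overnight, incubated with compound 30 min at 37 C. Acetylthiocholine plus Thiolite Green then added for 40 min at room temperature. Thiocholine fluorescence (Ex/Em 490/520 nm) reports cellular AChE activity.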

[4] = biological target: Acetylcholinesterase (Homo sapiens) (UniProt P22303); assay: Acetylcholinesterase (AChE) small molecule antagonists: enzyme-based qHTS assay with human liver microsomes (AID 1347399); settings: Potency: qHTS inhibition; outcome: qHTS inhibition; note: nearly all actives have a fitted effect of over 60% in size
Outline: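 Recombinant human AChE (50 mU/mL in the enzyme mix) and human liver microsomes (0.25 mg/mL final) were preincubated with compound and NADPH (0.25 mg/mL final) for 30 min at 37 C. Acetylthiocholine/DTNB was then added; thiocholine was read colorimetrically after 10 min at room temperature.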

Measured: Potency

Chain of Acetylcholinesterase (Homo sapiens) (P22303 whole entry, looked up): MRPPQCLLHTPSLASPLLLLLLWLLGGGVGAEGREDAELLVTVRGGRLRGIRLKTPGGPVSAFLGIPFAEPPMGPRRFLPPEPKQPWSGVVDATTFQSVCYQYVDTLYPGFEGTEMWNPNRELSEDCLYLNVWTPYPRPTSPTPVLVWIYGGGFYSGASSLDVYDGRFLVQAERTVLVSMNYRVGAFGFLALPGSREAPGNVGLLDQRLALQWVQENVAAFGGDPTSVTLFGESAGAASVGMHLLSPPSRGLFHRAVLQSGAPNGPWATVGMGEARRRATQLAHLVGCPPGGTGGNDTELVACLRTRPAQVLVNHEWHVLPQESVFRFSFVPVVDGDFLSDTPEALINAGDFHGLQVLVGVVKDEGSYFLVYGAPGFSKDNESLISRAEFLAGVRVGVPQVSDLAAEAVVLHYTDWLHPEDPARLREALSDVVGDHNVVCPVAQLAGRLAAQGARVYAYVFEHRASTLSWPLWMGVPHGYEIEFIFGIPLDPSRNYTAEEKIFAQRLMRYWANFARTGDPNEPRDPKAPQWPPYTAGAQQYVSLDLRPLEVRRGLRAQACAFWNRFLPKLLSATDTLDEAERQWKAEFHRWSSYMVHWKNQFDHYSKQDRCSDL

CC(C)(COC(=O)c1ccccc1)COC(=O)c1ccccc1
inactive: all assays above

CC(C)(O)C(=O)O
inactive: all assays above

CCN(CC)CC(=O)OCC(=O)[C@@]1(O)CC[C@H]2[C@@H]3CCC4=CC(=O)CC[C@]4(C)[C@H]3[C@@H](O)C[C@@]21C
inactive: all assays above

CC(C)CCCCCCOC(=O)CCCCC(=O)OCCCCCCC(C)C
inactive: all assays above

Cc1nc(-c2ccccn2)ncc1C(=O)Nn1cc(C)c2cc(F)ccc21
inactive: all assays above

NS(=O)(=O)Cc1noc2ccccc12
inactive: all assays above

CC(CCc1ccc2c(c1)OCO2)NN (stereo not given)
inactive: all assays above

O=C(Cn1ccnc1[N+](=O)[O-])NCCO
inactive: all assays above

CCCCCOc1ccccc1/C(=C\SC)n1ccnc1
inactive: all assays above

CC(C)COC(=O)COc1ccc(Cl)cc1Cl
inactive: all assays above

O=S(=O)(O)CCN1CCN(CCO)CC1
inactive: all assays above

Clc1cc(Cl)c(Cl)nc1Cl
inactive: all assays above

CO[Si](CCC1CCC2OC2C1)(OC)OC (stereo not given)
inactive: all assays above

Cc1ccc(CO)cc1
inactive: all assays above

O=Cc1cccc(Br)c1
inactive: all assays above
